Source: PubChem BioAssay
ERK EGF block – blocks ERK signaling stimulated by EGF; HEK293-V1b, EGF-stimulated phospho-ERK AlphaScreen; 130,000 tested, 0.41% active; Potency, µM (top dose mostly 11.5 µM), without a hit: at the highest dose activity change, negative = inhibition, hits mostly inhibitors; active means well fitted inhibition curve with a large enough effect;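 further: plate controls were stimulated vehicle wells for no effect and unstimulated vehicle basal for full effect; nearly all actives have a fitted effect of over 55% in size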
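Concentration-response of compounds against EGF-driven ERK phosphorylation in V1b-expressing HEK293 cells; 30 min preincubation, 5 min EGF, AlphaScreen detection; Normalized to DMSO basal and 25 nM EGF.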
* = called active by the depositor; [ ] = remark or other dose. Many of the other results were omitted from the sample, so hits are more common in it than they were. Potency means the concentration at half of the fitted maximal effect.

Cc1cccc(CNc2cc(-c3cccnc3)ncn2)c1 was read as ERK EGF block 16%.
Screening S=c1[nH]c2ccccc2s1 returned ERK EGF block -1%.
For C[C@H]1CC[C@@H]2[C@@H](C)[C@H]3[C@H](C[C@H]4[C@@H]5CC=C6C[C@@H](O[C@]7(O[C@H]8O[C@@H](C)[C@@H](O)[C@@H](O)[C@@H]8O)C[C@@H](O[C@@H]8O[C@H](CO)[C@@H](O)[C@H](O)[C@@H]8O)[C@@H](O)[C@H](CO)O7)CC[C@]6(C)[C@H]5CC[C@@]34C)N2C1 the results were ERK EGF block 4%[25.7 µM].
COc1ccc(Nc2ccc(S(=O)(=O)N3CCCCCC3)cc2[N+](=O)[O-])cc1 was read as ERK EGF block 20µM*.
For CCC(=O)OC1(C)C(=O)C=C2C=C(CCCNC(=O)OC(C)(C)C)OC=C2C1=O (stereo not given) the results were ERK EGF block -16%.
Screening COc1ccc(OCCn2nnc(-c3ccc(Cl)cc3)n2)cc1 returned ERK EGF block 4%.
For CC1=NN(c2ccccc2)C(=O)/C1=C\C=C1\N(C)c2ccccc2C1(C)C the results were ERK EGF block 16µM*.
`Nc1ncnc2nc(-c3ccc(N4CCOCC4)nc3)cc(-c3cccc(Br)c3)c12` gave ERK EGF block 2%.
CC(C)C[C@H](N)CSSC[C@@H](N)CC(C)C was read as ERK EGF block 16%.
COC1OC2COC(c3ccccc3)OC2C(O)C1O (stereo not given) was read as ERK EGF block -1%.
`COc1ccc(N)c2c1C(=O)c1ccccc1C2=O` gave ERK EGF block 20µM*.
CCCN1C=CC(=CC=C(C#N)C#N)C=C1 was read as ERK EGF block 28%[57.5 µM].
For COC(=O)N1C(c2ccccc2)=Cc2ccccc2C1C1(C(=O)OC)CCCC1=O (stereo not given) the results were ERK EGF block -6%.
`Cc1c2ccccc2c(CSC(=N)N)c2ccccc12` gave ERK EGF block 1%.
Screening Cc1[nH]n(-c2ccccc2)c(=O)c1N=Nc1ccccc1C(=O)N1CCOCC1 returned ERK EGF block -5%.
Screening CC(=O)N(c1ccccc1C)C1CCCC1 returned ERK EGF block 8%.
For CN1\C(=C/C=C/C=C/C=[N+](C)C)C(C)(C)c2ccccc21 the results were ERK EGF block 16µM*.
Screening OCC1OC([S-])[C@H](O)C(O)C1O.[Au+] (stereo not given in full) returned ERK EGF block -14%.
Screening CCc1cccc(Nc2cc(C)nc3ncnn23)c1 returned ERK EGF block -6%.
`Cc1nc2ccccc2nc1OCc1ccccc1` gave ERK EGF block -3%.
For COc1cc(/C=C/c2cc(C(=O)O)c3ccccc3n2)cc(OC)c1O the results were ERK EGF block 32µM*.
`CCn1cnc2c(oc3ccccc32)c1=O` gave ERK EGF block -3%.
`COc1cc([C@@H]2Oc3cc([C@H]4Oc5cc(O)cc(O)c5C(=O)[C@H]4O)ccc3O[C@H]2CO)ccc1O` gave ERK EGF block -12%.
For COc1cccc([C@@H]2Oc3ccc(Br)cc3[C@H](O)[C@H]2O)c1 the results were ERK EGF block 1%.
For CC(=O)C1=C(O)C=C2Oc3c(C(C)=O)c(O)c(C)c(O)c3C2(C)C1=O (stereo not given) the results were ERK EGF block 2%.
For Cc1ccc(-c2nnc(N3CCN(C(=O)COc4cccc(C)c4)CC3)c3ccccc23)cc1 the results were ERK EGF block 40µM*.
COc1ccc(O)c(C(=O)/C=C/c2cc3ccccc3o2)c1 was read as ERK EGF block 25µM*.
For Cc1ccc(NC2=C/C(=N\S(=O)(=O)c3cccs3)c3ccccc3C2=O)c(C)c1 the results were ERK EGF block 13µM*.
`COc1ccc(CNc2ncnc3cc(OC)c(OC)cc23)cc1OC` gave ERK EGF block 1%[57.5 µM].
For O=C1C=CC(=O)c2c1ccc1c2ccc2ccccc21 the results were ERK EGF block -11%[25.7 µM].
Screening Cc1ccc2c(c1)c(C)c(C)n2CC(O)CN1CCOCC1 (stereo not given) returned ERK EGF block -2%.
For COC(=O)[C@@]1(Cc2ccccc2)[C@H]2c3cc(C(=O)N(C)C)n(Cc4ccsc4Br)c3C[C@H]2CN1C(=O)c1ccccc1 the results were ERK EGF block 4%.
`CCOC(=O)CNC(=O)O[C@H]1C(=O)c2ccc(OC)cc2O[C@@H]1c1ccc2c(c1)OCO2` gave ERK EGF block -11%.
Screening CSc1nnnn1-c1ccc(Cl)cc1 returned ERK EGF block -7%.
For COc1ccc(C(=O)Nc2c(-c3cccs3)c(=O)c3ccccc3n2C)cc1 the results were ERK EGF block 5.6µM*.
`COc1ccc2c(c1)O[C@@H](c1cccc(C(F)(F)F)c1)[C@H](OC(=O)NS(=O)(=O)c1ccc(C)cc1)C2=O` gave ERK EGF block -11%.
CCCCCCCCCCCCCCC(C(=O)O)C(O)(CC(=O)OC)C(=O)O (stereo not given) was read as ERK EGF block 23%.
For Cc1[nH]n(-c2ccc([N+](=O)[O-])cc2)c(=O)c1/C=N/N1CCOCC1 the results were ERK EGF block 8%.
For COC(=O)c1nnc(C(=O)N(C)Cc2ccccc2)c2[nH]c3ccccc3c12 the results were ERK EGF block 0%.
Nc1nn(-c2ccccc2)c(N)c1N=Nc1ccc2c(c1)OCO2 was read as ERK EGF block 0%.
For COc1ccc2c(c1)O[C@@H](c1ccc3c(c1)OCO3)[C@H](OC(=O)NCCOc1ccccc1)C2=O the results were ERK EGF block -8%.
NS(=O)(=O)c1ccc(Oc2ccc(S(N)(=O)=O)cc2)cc1 was read as ERK EGF block -10%.
COc1ccccc1NS(=O)(=O)c1cc(NC(=S)NCC2CCCO2)ccc1C (stereo not given) was read as ERK EGF block 6%.
Nc1nc(Nc2ccccc2)nc2c1ncn2[C@@H]1O[C@H](CO)[C@H](O)[C@H]1O was read as ERK EGF block 2%.
For N=C(N)c1ccc(OCCCCCOc2ccc(C(=N)N)cc2)cc1 (tested in a mixture with another compound) the results were ERK EGF block 2%.
`Cn1cccc1C(=O)N1CCC2(CCCN(c3cccc(-c4ccccc4)c3)C2)CC1` gave ERK EGF block -6%.
For COc1cc2cc3c4c(cc(OC)c(OC)c4c2cc1OC)CCN3C the results were ERK EGF block -16%.
`COC(=O)[C@@]1(C)CCC[C@@]2(C)c3ccc(O)c(C(C)C)c3CCC21` (stereo not given in full) gave ERK EGF block 22µM*.
Nc1ccccc1Sc1ccccc1[N+](=O)[O-] was read as ERK EGF block 5%.
Screening COc1ccc(C(=O)N2C(=S)NC(=O)/C2=C\c2ccc(C)cc2)cc1 returned ERK EGF block 1%.
Cc1ccc(C2=NOC(=O)/C2=C\C=C\c2ccccc2)cc1 was read as ERK EGF block 32µM*.
Screening O=c1cc(-c2ccccc2Cl)oc2cccc(O)c12 returned ERK EGF block -3%.
For Cc1cc(=O)oc2cc(O[C@@H]3O[C@H](C(=O)O)[C@@H](O)[C@H](O)[C@H]3O)ccc12 the results were ERK EGF block -12%.
